In PubChem BioAssay AID463173 (ICCB-Longwood Screening Facility, Harvard Medical School, 2010):
Screen size: about 52,000 compounds; about 4,300 (8.3%) were called active. For the sample, actives were picked, then their nearest neighbours and some compounds at random. Values without a mark were called inactive. Cut-off read from the data, not from the text of the source: active = survival mostly below about 52% (no sharp cut-off); inactive = mostly above about 56%.

tested on: DeltatarO mutant; experiment: growth inhibition of S. aureus wild type versus tarO mutant, primary screen, teichoic acid synthesis inhibitors, RN4220, OD600 (AID 463173); settings: OD600, 18 h, active compounds read low, screened at 18.75 µg/mL (by protocol)

SMILES	survival
CC1CCC2(CC1)Nc1ccccc1S2 (centres undefined)	105%
Cc1ccccc1-c1noc(-c2ccc(N3CCCC3)c([N+](=O)[O-])c2)n1	65%
COc1ccc2oc(-c3cccc(NC(=O)c4cc([N+](=O)[O-])ccc4N4CCOCC4)c3)nc2c1	49%
COc1ccc(C2=CC(c3ccccc3F)n3ncc(C(=O)Nc4ccc(C)cc4)c3N2)cc1 (centres undefined)	107%
Cc1ccc(Nc2c(-c3ccc(C)cc3)nc3c(C)cccn23)cc1	9% (active)
CCOc1ccccc1Nc1sc(C(=O)c2ccc(Cl)cc2)c(N)c1S(=O)(=O)c1ccccc1	25% (active)
O=C(Cn1c(=O)c2cccn2c2ccccc21)NCc1ccccc1F	84%
Cc1cccc(CNC(=O)CCCN2C(=O)COc3ccc(C)cc32)c1	112%
O=C(CSc1nc2c(c(=O)[nH]1)CCC2)Nc1ccccc1F	73%
CCOC(=O)Cn1c(C2CC(=O)N(c3ccc(C)cc3)C2)nc2ccccc21 (centres undefined)	66%
CCCSc1ncc(Cl)c(C(=O)N2CCN(c3cccc(Cl)c3)CC2)n1	40% (active)
O=C1CCC(=O)N1CNc1ccccc1	85%
CCOc1cccc(C(=O)Nc2c(C(=O)c3ccc(OC)cc3)oc3ccccc23)c1	28% (active)
CC1(c2ccccc2)OC(=O)C(C#N)C12CCCCC2 (centres undefined)	103%
N#Cc1nc(-c2ccc(COc3ccccc3)o2)oc1NCc1ccccc1	70%
Cc1ccc(OCC(=O)Nc2ccc3nc(SCC(=O)Nc4ccc(C)cc4C)sc3c2)cc1	73%
CCS(=O)(=O)N1CCc2cc(C(=O)Nc3ccc(OC)cc3OC)ccc21	44% (active)
COc1ccc(C2Sc3ccccc3NC3=C2C(=O)c2ccccc23)c(OC)c1OC (centres undefined)	77%
Cc1ccc(C)c(N2CCN(S(=O)(=O)c3cnc(N)nc3)CC2)c1	86%
COc1cccc(CNC(=O)C2(c3cccs3)CCOCC2)c1	92%
CCOC(=O)Cn1c(=O)n(-c2ccccc2OC)c2nc(-c3cccc(F)c3)nc(C(N)=O)c21	64%
CCCS(=O)(=O)N1CC(=O)N(c2ccc(C)cc2C)C(C)(C(=O)NC2CCCCCC2)C1 (centres undefined)	67%
CC1CCc2c(sc3nnn(CC(=O)Nc4ccccc4Cl)c(=O)c23)C1 (centres undefined)	71%
CC(=O)N1CCc2cc(Br)cc(S(=O)(=O)N3CCN(c4cccc(C)c4)C(C)C3)c21 (centres undefined)	74%
